Test results as given in PubChem BioAssay.
Activity calls are given as the source filed them.

Assays:
[1] = small-molecule microarray binders of probe aLefty2, primary screen, biochemical, biotinylated probe, 635/667 nm fluorescence (AID 1094); conditions: higher = more signal;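 further: score merges spot fluorescence near 667 nm with spot signal-to-noise ratio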
[2] = system: Noggin (protein binding on small-molecule microarray); assay: Noggin binders on small-molecule microarray, primary screen, biochemical, 635/667 nm fluorescence (AID 1095); conditions: 635 nm fluorescence, higher = more signal;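 further: score merges 667 nm feature fluorescence with signal to noise over triplicate slides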
[3] = target: Neurogenic locus notch homolog protein 3 (Homo sapiens) (UniProt Q9UM47); assay: NOTCH3 binders on small-molecule microarray, primary screen, biochemical, 635/667 nm fluorescence (AID 1096); conditions: NOTCH3 binding, 635 nm fluorescence, higher = more signal
[4] = small-molecule microarray binders of probe aEGFR, primary screen, biochemical, biotinylated probe, 635/667 nm fluorescence (AID 1097); conditions: higher = more signal;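 further: probe is a biotinylated anti-EGFR antibody binding compounds printed on slides; score combines fluorescence near 667 nm and signal to noise of each spot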
[5] = system: Plasmodium falciparum Sir2 (PF13_0152, Sir2A); assay: pfSir2 binders on small-molecule microarrays, primary screen, biochemical, small-molecule microarray, 635 nm fluorescence (AID 1098); conditions: small-molecule microarray binding, fluorescence 635 nm; higher = more signal;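 further: score merges spot fluorescence intensity with its signal-to-noise ratio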
[6] = small-molecule microarray binders of probe aDKK1, primary screen, biochemical, biotinylated probe, 635/667 nm fluorescence (AID 1099); conditions: higher = more signal;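 further: score merges 667nm spot fluorescence with signal to noise across triplicate slides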
[7] = small-molecule microarray binders of probe aCHRDL2, primary screen, biochemical, biotinylated probe, 635/667 nm fluorescence (AID 1100); conditions: higher = more signal
[8] = splicing luciferase reporter signal modulators, primary screen, spliceosome inhibition project, cell-based, HEK293, splice +/- reporter (AID 1101); conditions: luminescence, 24 h, higher = more signal, called active from +8 up or from −8 down;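 further: HEK293 cells carrying a splicing-competent luciferase reporter gene; test concentration not given here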
[9] = target: Fibroblast growth factor 10 (Homo sapiens) (UniProt O15520); assay: FGF10 binders on small-molecule microarrays, primary screen, biochemical, small-molecule microarray, 635 nm fluorescence (AID 1102); conditions: FGF10 binding, fluorescence 635 nm, higher = more signal
[10] = system: glycogen synthase kinase-3 (GSK3A per assay name; protocol says GSK3B); assay: GSK3 binders on small-molecule microarrays, primary screen, biochemical, small-molecule microarray, 635 nm fluorescence, GSK3A (AID 1103); conditions: small-molecule microarray binding, fluorescence 635 nm; higher = more signal; further: the record names both GSK3A and GSK3B
[11] = target: Epidermal growth factor receptor (Homo sapiens) (UniProt P00533); assay: EGFR binders on small-molecule microarrays, primary screen, biochemical, small-molecule microarray, 635 nm fluorescence (AID 1104); conditions: EGFR binding, higher = more signal;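 further: score merges 667 nm emission intensity with spot signal to noise over triplicate slides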
[12] = target: Follistatin-related protein 3 (Homo sapiens) (UniProt O95633); assay: FSTL3 binders on small-molecule microarrays, primary screen, biochemical, small-molecule microarray, 635 nm fluorescence (AID 1105); conditions: FSTL3 binding, higher = more signal;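 further: score merges emission near 667 nm and signal to noise per printed spot across three slides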
[13] = target: Dickkopf-related protein 1 (Homo sapiens) (UniProt O94907); assay: DKK1 binders on small-molecule microarrays, primary screen, biochemical, small-molecule microarray, 635 nm fluorescence scan (AID 1106); conditions: DKK1 binding, higher = more signal;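 further: score merges emission near 667 nm with signal to noise over three replicate slides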
[14] = system: Inhibin beta A chain (activin A); assay: INHBA (activin A) binders on microarrays, primary screen, biochemical, small-molecule microarray, 635 nm fluorescence scan (AID 1107); conditions: small-molecule microarray binding, higher = more signal;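 further: mouse activin A protein probed at 4.33 µg/mL on printed slides; score merges bound-protein fluorescence near 667 nm with spot signal-to-noise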
[15] = system: Human papillomavirus type 1a protein E7 (residues 44-93); assay: HPV1a E7 fragment binders on microarrays, primary screen, biochemical, small-molecule microarray, residues 44-93, 635 nm fluorescence (AID 1108); conditions: small-molecule microarray binding, fluorescence 635 nm; higher = more signal;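 further: E7 fragment applied at 1 µg/mL in TBST for 1 h at 4 C; score combines spot fluorescence with its signal to noise ratio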
[16] = modulators of HCV replicon luciferase signal, primary screen, HCV replication inhibitor project, Huh7 cells, luciferase reporter (AID 1109); conditions: 48 h, higher = more signal;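 further: huh7 hepatoma cells harbouring a luciferase neomycin HCV replicon reporter; luciferase luminescence as measure of HCV replicon replication; test concentration not given here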
[17] = target: Left-right determination factor 2 (Homo sapiens) (UniProt O00292); assay: LEFTY2 binders on small-molecule microarrays, primary screen, biochemical, small-molecule microarray, 635 nm fluorescence scan (AID 1110); conditions: LEFTY2 binding, higher = more signal
[18] = target: Calmodulin-1 (Homo sapiens) (UniProt P0DP23); assay: CALM1 binders on microarrays, EGTA buffer, profiling panel, biochemical, small-molecule microarray, Cy5-labelled CALM1 (AID 1111); conditions: Cy5-CALM1 binding fluorescence, higher = more signal;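 further: labelled calmodulin applied in Tris saline Tween buffer holding calcium plus EGTA and DTT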
[19] = target: Calmodulin-1 (Homo sapiens) (UniProt P0DP23); assay: calcium-bound CALM1 binders on microarrays, profiling panel, artefact control for SMM control-protein annotation, biochemical, small-molecule microarray, Cy5-labelled CALM1, plus calcium (AID 1112); conditions: Cy5-CALM1 binding fluorescence, higher = more signal;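 further: score merges spot fluorescence with signal to noise from triplicate slides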
[20] = small-molecule microarray binders of probe aWnt5a, primary screen, biochemical, biotinylated probe, 635/667 nm fluorescence (AID 1113); conditions: higher = more signal;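 further: score merges 667 nm fluorescence intensity with signal-to-noise per printed feature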

Chain of Follistatin-related protein 3 (Homo sapiens) (O95633 whole entry, looked up): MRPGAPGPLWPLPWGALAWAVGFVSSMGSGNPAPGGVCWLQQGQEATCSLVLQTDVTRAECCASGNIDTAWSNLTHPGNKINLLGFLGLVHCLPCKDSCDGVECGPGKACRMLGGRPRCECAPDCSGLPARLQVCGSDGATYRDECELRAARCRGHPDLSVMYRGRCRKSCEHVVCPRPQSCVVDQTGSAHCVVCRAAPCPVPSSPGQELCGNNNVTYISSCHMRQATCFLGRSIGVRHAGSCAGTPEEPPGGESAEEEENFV
Chain of Fibroblast growth factor 10 (Homo sapiens) (O15520 whole entry, looked up): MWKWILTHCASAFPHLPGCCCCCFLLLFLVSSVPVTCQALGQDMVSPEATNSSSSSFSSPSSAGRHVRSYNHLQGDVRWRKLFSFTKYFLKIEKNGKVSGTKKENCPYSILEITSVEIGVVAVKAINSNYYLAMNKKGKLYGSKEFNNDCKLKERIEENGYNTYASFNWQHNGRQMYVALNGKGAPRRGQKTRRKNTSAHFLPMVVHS
Chain of Dickkopf-related protein 1 (Homo sapiens) (O94907 whole entry, looked up): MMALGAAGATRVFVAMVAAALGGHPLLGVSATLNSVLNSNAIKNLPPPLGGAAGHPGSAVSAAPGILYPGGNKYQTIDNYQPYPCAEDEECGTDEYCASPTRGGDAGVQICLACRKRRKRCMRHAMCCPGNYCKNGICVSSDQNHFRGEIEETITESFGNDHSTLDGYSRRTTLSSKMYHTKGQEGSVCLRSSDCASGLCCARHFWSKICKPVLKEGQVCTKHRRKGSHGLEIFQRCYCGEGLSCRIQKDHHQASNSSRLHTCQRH
Chain of Epidermal growth factor receptor (Homo sapiens) (P00533 whole entry, looked up): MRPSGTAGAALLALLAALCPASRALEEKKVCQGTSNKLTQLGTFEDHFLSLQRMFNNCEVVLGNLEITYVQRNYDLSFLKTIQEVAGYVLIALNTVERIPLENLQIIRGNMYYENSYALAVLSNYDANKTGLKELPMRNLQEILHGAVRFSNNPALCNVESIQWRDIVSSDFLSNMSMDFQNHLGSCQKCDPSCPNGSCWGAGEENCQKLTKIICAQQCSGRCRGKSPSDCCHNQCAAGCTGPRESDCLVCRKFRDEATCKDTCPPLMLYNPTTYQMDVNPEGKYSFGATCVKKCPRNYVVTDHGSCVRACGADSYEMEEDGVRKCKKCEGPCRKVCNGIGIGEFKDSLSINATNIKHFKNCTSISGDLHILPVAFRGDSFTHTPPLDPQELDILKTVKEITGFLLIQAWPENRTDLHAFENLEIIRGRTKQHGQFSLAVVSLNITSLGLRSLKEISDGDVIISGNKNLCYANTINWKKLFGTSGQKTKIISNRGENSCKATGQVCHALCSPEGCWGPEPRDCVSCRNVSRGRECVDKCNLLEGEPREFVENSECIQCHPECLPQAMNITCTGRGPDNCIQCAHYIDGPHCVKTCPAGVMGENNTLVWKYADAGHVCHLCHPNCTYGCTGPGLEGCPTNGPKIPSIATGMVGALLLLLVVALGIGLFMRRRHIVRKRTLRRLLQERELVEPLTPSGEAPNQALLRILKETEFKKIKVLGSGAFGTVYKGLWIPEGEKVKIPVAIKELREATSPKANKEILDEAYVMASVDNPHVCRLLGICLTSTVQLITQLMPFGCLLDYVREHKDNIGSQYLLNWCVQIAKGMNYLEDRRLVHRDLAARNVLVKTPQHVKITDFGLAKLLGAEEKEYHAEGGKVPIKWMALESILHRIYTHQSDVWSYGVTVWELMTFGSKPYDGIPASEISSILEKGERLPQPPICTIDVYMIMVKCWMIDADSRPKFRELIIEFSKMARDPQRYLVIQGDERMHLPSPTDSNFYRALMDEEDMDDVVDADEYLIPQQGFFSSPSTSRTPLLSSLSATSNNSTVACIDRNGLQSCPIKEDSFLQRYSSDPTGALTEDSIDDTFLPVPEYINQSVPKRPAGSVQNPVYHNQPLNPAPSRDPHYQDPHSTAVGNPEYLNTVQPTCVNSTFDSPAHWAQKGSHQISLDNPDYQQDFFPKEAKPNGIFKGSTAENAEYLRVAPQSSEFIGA
Chain of Neurogenic locus notch homolog protein 3 (Homo sapiens) (Q9UM47 whole entry, looked up): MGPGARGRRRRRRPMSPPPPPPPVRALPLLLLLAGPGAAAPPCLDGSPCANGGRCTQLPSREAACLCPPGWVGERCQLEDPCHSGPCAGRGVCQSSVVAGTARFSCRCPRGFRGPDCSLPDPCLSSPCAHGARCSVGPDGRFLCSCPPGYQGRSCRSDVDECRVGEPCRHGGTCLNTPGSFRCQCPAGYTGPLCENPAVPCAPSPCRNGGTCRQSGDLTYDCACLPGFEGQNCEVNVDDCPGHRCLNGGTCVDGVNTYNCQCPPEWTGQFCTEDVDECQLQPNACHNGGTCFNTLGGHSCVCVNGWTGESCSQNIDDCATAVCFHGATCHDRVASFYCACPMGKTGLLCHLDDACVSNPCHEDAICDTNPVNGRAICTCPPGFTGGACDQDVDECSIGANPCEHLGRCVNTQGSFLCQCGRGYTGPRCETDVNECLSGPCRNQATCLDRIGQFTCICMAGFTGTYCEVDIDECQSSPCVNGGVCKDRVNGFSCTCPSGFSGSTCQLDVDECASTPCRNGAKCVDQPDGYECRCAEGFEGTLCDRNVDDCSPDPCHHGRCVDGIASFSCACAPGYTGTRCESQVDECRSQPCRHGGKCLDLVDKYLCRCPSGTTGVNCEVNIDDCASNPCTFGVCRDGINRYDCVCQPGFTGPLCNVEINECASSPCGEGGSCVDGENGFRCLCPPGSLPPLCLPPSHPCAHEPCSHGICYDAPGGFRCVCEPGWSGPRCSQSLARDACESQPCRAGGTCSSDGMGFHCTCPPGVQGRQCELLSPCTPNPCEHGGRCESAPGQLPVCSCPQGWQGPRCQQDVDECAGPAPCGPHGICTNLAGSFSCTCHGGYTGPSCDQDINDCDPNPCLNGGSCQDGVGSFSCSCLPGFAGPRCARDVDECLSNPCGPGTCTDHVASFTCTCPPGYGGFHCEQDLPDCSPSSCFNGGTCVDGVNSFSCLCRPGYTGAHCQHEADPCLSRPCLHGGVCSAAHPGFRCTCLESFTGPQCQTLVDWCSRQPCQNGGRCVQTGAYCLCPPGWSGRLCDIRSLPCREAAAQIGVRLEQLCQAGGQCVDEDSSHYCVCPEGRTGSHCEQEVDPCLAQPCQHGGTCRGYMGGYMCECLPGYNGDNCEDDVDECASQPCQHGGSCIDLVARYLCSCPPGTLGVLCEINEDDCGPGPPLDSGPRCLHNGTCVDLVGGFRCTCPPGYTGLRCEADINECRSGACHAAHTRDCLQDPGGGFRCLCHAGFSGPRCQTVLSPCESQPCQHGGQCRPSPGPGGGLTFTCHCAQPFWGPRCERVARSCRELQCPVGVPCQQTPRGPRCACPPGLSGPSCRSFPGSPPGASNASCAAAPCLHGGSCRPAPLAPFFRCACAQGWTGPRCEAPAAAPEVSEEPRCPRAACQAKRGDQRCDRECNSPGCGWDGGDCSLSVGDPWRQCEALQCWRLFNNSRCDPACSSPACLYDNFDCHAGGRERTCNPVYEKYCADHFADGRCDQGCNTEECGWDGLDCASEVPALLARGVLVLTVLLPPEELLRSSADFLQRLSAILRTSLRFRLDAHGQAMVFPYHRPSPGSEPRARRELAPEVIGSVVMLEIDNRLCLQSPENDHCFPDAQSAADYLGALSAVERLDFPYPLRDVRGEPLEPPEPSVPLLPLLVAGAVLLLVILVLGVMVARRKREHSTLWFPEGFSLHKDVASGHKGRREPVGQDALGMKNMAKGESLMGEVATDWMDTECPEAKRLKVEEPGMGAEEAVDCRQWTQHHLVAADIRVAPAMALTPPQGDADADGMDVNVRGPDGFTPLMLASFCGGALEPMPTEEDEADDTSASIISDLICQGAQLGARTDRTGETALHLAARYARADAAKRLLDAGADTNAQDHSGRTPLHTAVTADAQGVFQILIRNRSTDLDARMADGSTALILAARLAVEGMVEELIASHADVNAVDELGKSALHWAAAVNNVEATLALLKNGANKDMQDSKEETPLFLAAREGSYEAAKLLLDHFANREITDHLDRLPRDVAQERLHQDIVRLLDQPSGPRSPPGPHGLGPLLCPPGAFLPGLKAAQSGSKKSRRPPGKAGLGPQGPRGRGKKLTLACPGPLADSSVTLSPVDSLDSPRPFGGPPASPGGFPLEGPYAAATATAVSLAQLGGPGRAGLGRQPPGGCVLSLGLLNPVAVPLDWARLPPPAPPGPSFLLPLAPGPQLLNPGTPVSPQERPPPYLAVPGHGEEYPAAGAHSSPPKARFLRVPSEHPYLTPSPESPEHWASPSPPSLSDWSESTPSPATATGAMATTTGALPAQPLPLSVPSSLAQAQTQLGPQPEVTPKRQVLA
Chain of Left-right determination factor 2 (Homo sapiens) (O00292 whole entry, looked up): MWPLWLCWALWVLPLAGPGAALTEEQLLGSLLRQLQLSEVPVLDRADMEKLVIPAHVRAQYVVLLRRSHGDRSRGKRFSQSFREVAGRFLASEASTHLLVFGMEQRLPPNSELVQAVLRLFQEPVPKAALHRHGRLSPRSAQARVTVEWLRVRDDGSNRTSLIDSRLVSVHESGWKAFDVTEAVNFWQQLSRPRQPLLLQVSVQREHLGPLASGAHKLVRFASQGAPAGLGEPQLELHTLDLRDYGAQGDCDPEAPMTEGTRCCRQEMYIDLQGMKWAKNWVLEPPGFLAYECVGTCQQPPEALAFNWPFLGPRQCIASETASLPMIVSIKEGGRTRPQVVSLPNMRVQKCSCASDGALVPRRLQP

| Compound | composite z-score [1] | composite z-score [2] | composite z-score [3] | composite z-score [4] | composite z-score [5] | composite z-score [6] | composite z-score [7] | z-score [8] | composite z-score [9] | composite z-score [10] | composite z-score [11] | composite z-score [12] | composite z-score [13] | composite z-score [14] | composite z-score [15] | z-score [16] | composite z-score [17] | composite z-score [18] | composite z-score [19] | composite z-score [20] |
| --- | --- | --- | --- | --- | --- | --- | --- | --- | --- | --- | --- | --- | --- | --- | --- | --- | --- | --- | --- | --- |
| CC(C)C(CO)N1C(=O)[C@@H]2C3C(=O)OCCC/C=C\[C@H]3OC23C=CCN(C(C)C)C(=O)[C@@H]13 (stereo not given in full) | 0.727 | -0.868 | -0.134 | -0.188 | 1.86 | -0.191 | 0.481 | -0.895 (inactive) | -0.547 | -0.875 | -1.2 | -0.826 | -0.868 | 0.968 | -0.359 | -0.069 | -0.73 | -0.467 | -0.14 | -0.221 |
| C/C=C/[C@@H](CCn1cc(CCO[Si](C(C)C)(C(C)C)C(C)C)nn1)[Si](C)(C)c1ccc(OC)cc1 | -0.275 | -1.15 | -3.03 | -0.406 | -0.82 | -0.941 | -0.34 | -2.83 (inactive) | -1.03 | -0.918 | -2.01 | -1.72 | -1.03 | 1.01 | -0.77 | -0.918 | -0.426 | -2.98 | -2.87 | -0.182 |
| CO[C@H]1O[C@H](CO)[C@@H](OC(=O)CCc2ccccc2)[C@@H]2OC(=O)[C@H](Cc3ccccc3)C/C=C/C[C@@H](Cc3ccccc3)C(=O)O[C@@H]12 | -0.0905 | -0.748 | -0.033 | -0.347 | 0.489 | -0.332 | 0.268 | -0.87 (inactive) | -0.135 | -1.24 | -0.938 | -0.861 | -0.844 | 1.17 | -0.673 | -1.31 | -0.0637 | -0.879 | -0.123 | -0.106 |
| C=CCN1C(=O)[C@@]2(O[C@@H](CCn3cc(CCO)nn3)[C@H]([Si](C)(C)c3ccc(OC)cc3)[C@H]2C)c2cc(N3C(=O)c4cccc5cccc3c45)ccc21 | -0.0592 | 0.412 | 1.07 | -0.0332 | 0.579 | 0.13 | -0.224 | -3.34 (inactive) | 0.466 | 0.308 | 0.234 | 0.688 | 0.315 | 0.58 | 0.51 | -5.22 | -0.165 | 1.37 | 0.258 | 0.0733 |
| C=CCN1C(=O)[C@@]2(O[C@@H](CCO)[C@H]([Si](C)(C)c3ccc(OC)cc3)[C@H]2C)c2cc(N3C(=O)c4cccc5cccc3c45)ccc21 | -0.156 | -0.106 | -0.0485 | -0.147 | 1 | -0.0284 | 0.392 | -3.45 (inactive) | 0.102 | 0.307 | -0.232 | -0.189 | -0.4 | 0.18 | 0.515 | -5.15 | -0.144 | 0.965 | 0.734 | -0.176 |
| CC(C)C[C@@H]1NC(=O)[C@@]23C(=O)N[C@@H](Cc4ccccc4)C2[C@H](C)[C@@]2(C)O[C@H]2C3/C=C/C/C=C\CNC(=O)[C@H](Cc2ccccc2)NC1=O (stereo not given in full) | -0.202 | 0.404 | 0.414 | -0.0671 | 0.608 | -0.117 | -0.417 | -0.639 (inactive) | 0.286 | 0.151 | 0.137 | 0.315 | 0.335 | 1.49 | -1.3 | -2.08 | 0.534 | -0.388 | -0.485 | -0.152 |
| Cc1ccc(S[C@]2(C(=O)NCC(C)C)CC(=O)N(C(C)C)[C@@H]2c2ccc(CO)cc2)cc1 | -0.0193 | -0.197 | -0.534 | -0.175 | 0.0739 | 0.457 | 0.696 | -0.982 (inactive) | -0.475 | -0.771 | -0.33 | -0.196 | -0.574 | 0.727 | -0.962 | -0.725 | -0.594 | -0.886 | 0.134 | -0.124 |
| [N-]=[N+]=NCc1ccccc1C[C@@]1(C(=O)O)N=C(c2ccc(OCCCO)cc2)O[C@@H]1c1ccccc1 | 0.0424 | -0.811 | -0.364 | -0.221 | 1.31 | 0.884 | 1.24 | -0.618 (inactive) | -0.0995 | -0.374 | -0.906 | -0.879 | -1.09 | 0.738 | 0.566 | -0.616 | -0.404 | 2.13 | 1.36 | -0.0799 |
| COCCCNC(=O)[C@@]1(Cc2ccccc2)N=C(c2ccc(OCCCO)cc2)O[C@H]1c1ccccc1N=[N+]=[N-] | 0.612 | 1.89 | 0.773 | 0.247 | 0.481 | 1.22 | 1.19 | -1.3 (inactive) | 1.2 | 1.24 | -0.176 | 0.176 | 0.101 | 1.31 | 0.175 | -2.59 | -0.151 | 1.05 | 0.945 | 0.115 |
| C=CC[C@]1(C(=O)N2CCCCC2)COC(c2ccc(OCCCO)cc2)=N1 | 0.0499 | 0.452 | -0.904 | -0.0933 | -0.0697 | -0.0336 | 0.83 | 0.682 (inactive) | -0.621 | -0.217 | -1 | -1.32 | -0.358 | 1.28 | 0.0296 | -1.1 | -0.727 | -1.56 | -0.29 | -0.176 |
